PfHsp90 yeast 2 = growth inhibition of yeast expressing Plasmodium Hsp90; 310,000 compounds, 0.32% hits; inhibition, % at 9.4 µM; S. cerevisiae expressing PfHsp90, BacTiter-Glo ATP, 48 h; yeast lacking PDR1 and PDR3 efflux regulators;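 active means every replicate shows inhibition above about 80%, whatever the replicate mean, limit read from the data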;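 further: 0% = DMSO neutral controls and 100% = 20 µM radicicol positive controls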
tim23-1 inh = growth inhibitors of tim23-1 mutant yeast | S. cerevisiae tim23-1 growth, BacTiter-Glo luminescence, 24 h | inhibition, % at 20 µM | 330,000 compounds, 1.3% hits;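 active means growth inhibition of the mutant yeast at or above 50%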;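 further: temperature-sensitive mutant grown at 25 °C; plate controls were DMSO-treated mutant yeast for no effect and medium wells lacking yeast for full effect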
TIM10 inh = TIM10 yeast growth inhibition | S. cerevisiae TIM10 strain growth, BacTiter-Glo luminescence, 24 h | inhibition, % at 10 µM | 330,000 compounds, 1.4% hits | AID 463195;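 active means inhibition of 40% or more at the single tested concentration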;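 further: wild-type TIM10 isogenic control strain grown at permissive 25 °C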
SKKanGAS inh = blocks kanamycin growth of S. pyogenes SKKanGAS strain | BacTiter-Glo, 6 h | inhibition, % at 7.5 µM | 300,000 compounds, 1.3% hits | AID 1662;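 active means mean replicate score, as percent of positive control median, at least 50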;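 further: strain carries kanamycin resistance gene driven by streptokinase promoter and grows in 40 µg/ml kanamycin; loss of luminescence reflects streptokinase promoter inhibition or plain growth inhibition; 0% = median of DMSO wells and 100% = positive control at its reference dose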
NALP3 yeast inh = inhibitors of NALP3 inflammasome in yeast; inhibition, % at 10 µM; Yeast reconstituted NLRP3/ASC/caspase-1, beta-gal luminescence, 24 h; 330,000 compounds, 0.39% hits;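 active means inhibition of 50% or more; inactive means inhibition below 50%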;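 further: plate controls were induced DMSO wells for no effect and uninduced yeast grown without galactose for full effect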
tim10-1 inh = growth inhibitors of tim10-1 mutant yeast; S. cerevisiae tim10-1 ts strain growth, BacTiter-Glo, 24 h; inhibition, % at 20 µM; 330,000 compounds, 2.2% hits; AID 463190;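 active means inhibition of at least 40%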;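 further: mutant grown at 25 °C; 0% = DMSO wells with yeast and 100% = wells holding no yeast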
tim10-1 conf = tim10-1 yeast growth inhibition, confirmed | S. cerevisiae tim10-1 ts strain growth, BacTiter-Glo, 24 h | inhibition, % at 20 µM | 7,400 compounds, 56% hits | shares compounds with tim10-1 inh;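 active means inhibition of yeast growth at or above a set limit in either of two repeat tests at 20 µM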;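 further: tim10-1 mutant grown at permissive 25 °C to find synthetic lethal compounds; 0% = DMSO yeast wells and 100% = medium wells without yeast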
The depositor's hits bear a star. Most compounds without a hit are left out; they make up all but 4.6% or so of the library.

For Cc1ccccc1-n1c(SCC(=O)Nc2ccccc2Cl)nc2n[nH]c(C)c2c1=N the results were PfHsp90 yeast 2 -16, tim23-1 inh 28, TIM10 inh 26, SKKanGAS inh 11, NALP3 yeast inh -3, tim10-1 inh 42* and tim10-1 conf 11.
`O=C(Nc1ccon1)c1cc2c(s1)CCCCCC2` gave PfHsp90 yeast 2 -20, tim23-1 inh 43, TIM10 inh 33, SKKanGAS inh -1, NALP3 yeast inh -32, tim10-1 inh 52* and tim10-1 conf 40*.
For O=C1C(Cl)=C(N2CCN(Cc3ccccc3)CC2)C(=O)N1Cc1ccccc1 the results were PfHsp90 yeast 2 -4, tim23-1 inh 26, TIM10 inh 28, SKKanGAS inh 40, NALP3 yeast inh 16, tim10-1 inh 44* and tim10-1 conf 14.
N/C(=N\OC(=O)COc1ccc2ccccc2c1)c1ccncc1 was read as PfHsp90 yeast 2 7, tim23-1 inh -2, TIM10 inh 18, SKKanGAS inh -9, NALP3 yeast inh 30 and tim10-1 inh 11.
For CCOC(=O)c1sc2nccc(N(C)C)c2c1N=CNOCc1ccccc1 the results were PfHsp90 yeast 2 -16, tim23-1 inh 3, TIM10 inh -12, SKKanGAS inh -3, NALP3 yeast inh 28 and tim10-1 inh 16.
Screening Clc1ccccc1CN(Cc1ccccc1)c1ncnc2nc[nH]c12 returned PfHsp90 yeast 2 -15, tim23-1 inh 6, TIM10 inh 18, SKKanGAS inh 51*, NALP3 yeast inh -20, tim10-1 inh 41* and tim10-1 conf 4.
Cc1cc(S(=O)(=O)N2CCOCC2)ccc1OCC(=O)NCc1ccco1 was read as PfHsp90 yeast 2 7, tim23-1 inh 5, TIM10 inh -8, SKKanGAS inh 2, NALP3 yeast inh 16 and tim10-1 inh 9.
Screening Cc1c(C(=O)N2CCN(c3ccc(C(F)(F)F)cn3)CC2)oc2ccccc12 returned PfHsp90 yeast 2 -16, tim23-1 inh 33, TIM10 inh 26, SKKanGAS inh 22, NALP3 yeast inh 16, tim10-1 inh 41* and tim10-1 conf 37*.
For CC(C)(C)c1cc(CCC(=O)NNC(=S)NC(=O)c2ccccc2)cc(C(C)(C)C)c1O the results were PfHsp90 yeast 2 -1, tim23-1 inh 28, TIM10 inh 25, SKKanGAS inh 97*, NALP3 yeast inh 18, tim10-1 inh 46* and tim10-1 conf 31*.
Screening NNc1nc2sc3c(c2c(=O)n1Cc1ccccc1)CCC3 returned PfHsp90 yeast 2 -2, tim23-1 inh 24, TIM10 inh 18, SKKanGAS inh 12, NALP3 yeast inh 23, tim10-1 inh 54* and tim10-1 conf 22.
Cc1cc(C(=O)NN=C2CCCCCC2)c(C)o1 was read as PfHsp90 yeast 2 8, tim23-1 inh 13, TIM10 inh 1, SKKanGAS inh -1, NALP3 yeast inh -3, tim10-1 inh 80* and tim10-1 conf 5.
Screening CCOC(=O)C1C(=O)OC(C)(C)C1C(CC)C(=O)c1c(C)cc(C)cc1C (stereo not drawn) returned tim23-1 inh 34, TIM10 inh 9, SKKanGAS inh -6, NALP3 yeast inh 1 and tim10-1 inh 13.
For O=C(/C=C/c1ccccc1[N+](=O)[O-])NCCN1C(=O)S/C(=C\c2ccc(F)cc2)C1=O the results were tim23-1 inh 14, TIM10 inh 10, SKKanGAS inh -7, NALP3 yeast inh 1 and tim10-1 inh 9.
`CCn1c(/C=C/c2c(C)[nH]c3ccccc23)nc2ccccc2c1=O` gave PfHsp90 yeast 2 -32, tim23-1 inh 3, TIM10 inh 11, SKKanGAS inh 3, NALP3 yeast inh 20 and tim10-1 inh 25.
For O=C(N/N=C/c1ccc[nH]1)c1ccc(Cl)cc1 the results were PfHsp90 yeast 2 4, tim23-1 inh -6, TIM10 inh 2, SKKanGAS inh -6, NALP3 yeast inh 11 and tim10-1 inh 7.
`Cc1ccc(C(=O)Nc2nc3ccccc3s2)s1` gave PfHsp90 yeast 2 5, tim23-1 inh 19, TIM10 inh 26, SKKanGAS inh -1, NALP3 yeast inh 45 and tim10-1 inh 6.
O=C(NCc1ccccc1)C(c1ccc(F)cc1)N(C(=O)c1csnn1)C1CC1 (stereo not drawn) was read as PfHsp90 yeast 2 -16, tim23-1 inh 8, TIM10 inh 12, SKKanGAS inh 0, NALP3 yeast inh 1 and tim10-1 inh 12.
Screening CCOC(=O)c1cnc2c(OC)cccc2c1N1CCN(c2ccccn2)CC1 returned PfHsp90 yeast 2 -8, tim23-1 inh 37, TIM10 inh 20, SKKanGAS inh -4, NALP3 yeast inh -1, tim10-1 inh 48* and tim10-1 conf 21.
Screening CN(C)c1ccc(C(=S)N2CCN(c3ccccc3)CC2)cc1 returned PfHsp90 yeast 2 0, tim23-1 inh 43, TIM10 inh 32, SKKanGAS inh 9, NALP3 yeast inh 4, tim10-1 inh 46* and tim10-1 conf 36*.
For CCOC(=O)c1sc2c(c1C)c(=O)n(Cc1ccccc1)c(=O)n2CCN(C)C the results were PfHsp90 yeast 2 9, tim23-1 inh 26, TIM10 inh 3, SKKanGAS inh 7, NALP3 yeast inh 21 and tim10-1 inh 35.
For COc1cc(C(=O)OC(C)C(=O)NC2CCCCC2C)c([N+](=O)[O-])cc1OC (stereo not drawn) the results were tim23-1 inh 17, TIM10 inh 4, SKKanGAS inh -16, NALP3 yeast inh -4 and tim10-1 inh 19.
For COc1cc(/C=C2\SC(=S)N(Nc3ccccc3)C2=O)ccc1O the results were PfHsp90 yeast 2 17, tim23-1 inh 29, TIM10 inh 31, SKKanGAS inh 27, NALP3 yeast inh -15, tim10-1 inh 51* and tim10-1 conf 20.
Screening O=C(CNC(=O)c1ccccc1F)OCc1nc2ccccc2s1 returned PfHsp90 yeast 2 -15, tim23-1 inh -5, TIM10 inh -34, SKKanGAS inh 0, NALP3 yeast inh -4 and tim10-1 inh 1.
Screening O=C(COC(=O)CCc1ccccc1)NC12CC3CC(CC(C3)C1)C2 returned tim23-1 inh 32, TIM10 inh 14, SKKanGAS inh 0, NALP3 yeast inh -11, tim10-1 inh 43* and tim10-1 conf 28.
Screening O=C(c1ccc(-c2nnc(-c3ccccc3)o2)cc1)N1CCCCCC1 returned PfHsp90 yeast 2 8, tim23-1 inh 6, TIM10 inh 11, SKKanGAS inh 0, NALP3 yeast inh 16, tim10-1 inh 45* and tim10-1 conf 33*.
`CCOC(=O)c1sc(-c2ccc(F)cc2)cc1N` gave tim23-1 inh 45, TIM10 inh 27, SKKanGAS inh 10, NALP3 yeast inh -41, tim10-1 inh 42* and tim10-1 conf 39*.

High-throughput results deposited in PubChem by several laboratories.
